Records with an inconclusive call do not appear. Where a call stands in place of a potency, no number is given. Active and inactive are the calls of the source. Unless noted, the call rests on the fitted dose curve; in most records, active means well fitted curve in the direction sought with a large enough effect; inconclusive means small, poorly fitted or top-dose-only effect, or another doubt; inactive means no such curve, though single readings can be large; an effect the other way counts as inactive or inconclusive.
Key:
[1] = molecular target: Cytochrome P450 2D6 (Homo sapiens) (UniProt P10635); assay: Cytochrome P450 family 2 subfamily D member 6 (CYP2D6) small molecule antagonists: luciferase biochemical (cell-free) qHTS assay (AID 1645840; active means well fitted curve in the direction sought with a large enough effect in the repeat runs; an effect the other way counts as inactive or inconclusive; further: series mostly up to about 57 µM; nearly all actives have a fitted effect of over 55% in size)
Chain of Cytochrome P450 2D6 (Homo sapiens) (P10635 whole entry, looked up): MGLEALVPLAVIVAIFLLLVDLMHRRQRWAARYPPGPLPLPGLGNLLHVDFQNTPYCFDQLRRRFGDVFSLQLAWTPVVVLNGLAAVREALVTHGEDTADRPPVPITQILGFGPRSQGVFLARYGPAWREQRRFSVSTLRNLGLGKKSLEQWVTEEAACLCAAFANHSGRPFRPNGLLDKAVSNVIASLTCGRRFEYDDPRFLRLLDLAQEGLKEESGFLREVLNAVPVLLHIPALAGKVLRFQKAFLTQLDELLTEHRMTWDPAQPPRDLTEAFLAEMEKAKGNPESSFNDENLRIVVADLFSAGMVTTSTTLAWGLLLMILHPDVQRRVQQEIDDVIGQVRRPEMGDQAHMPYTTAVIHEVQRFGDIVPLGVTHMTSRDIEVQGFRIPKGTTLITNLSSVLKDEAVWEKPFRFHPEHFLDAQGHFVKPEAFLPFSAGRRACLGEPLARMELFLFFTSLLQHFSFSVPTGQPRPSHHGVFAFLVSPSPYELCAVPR
Outline: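 P450-Glo CYP2D6 system: proluciferin substrate converted by enzyme to luciferin, read by luminescence proportional to activity. Enzyme-substrate mix with compound 10 min at room temperature, then NADPH regeneration 1 h before detection reagent.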

[2] = molecular target: Cytochrome P450 2C9 (Homo sapiens) (UniProt P11712); assay: Cytochrome P450 family 2 subfamily C member 9 (CYP2C9) small molecule antagonists: luciferase biochemical (cell-free) qHTS assay (AID 1645842; active means well fitted curve in the direction sought with a large enough effect in the repeat runs; an effect the other way counts as inactive or inconclusive; further: nearly all actives have a fitted effect of over 55% in size; further: potency means the concentration at half of the fitted maximal effect)
Chain of Cytochrome P450 2C9 (Homo sapiens) (P11712 whole entry, looked up): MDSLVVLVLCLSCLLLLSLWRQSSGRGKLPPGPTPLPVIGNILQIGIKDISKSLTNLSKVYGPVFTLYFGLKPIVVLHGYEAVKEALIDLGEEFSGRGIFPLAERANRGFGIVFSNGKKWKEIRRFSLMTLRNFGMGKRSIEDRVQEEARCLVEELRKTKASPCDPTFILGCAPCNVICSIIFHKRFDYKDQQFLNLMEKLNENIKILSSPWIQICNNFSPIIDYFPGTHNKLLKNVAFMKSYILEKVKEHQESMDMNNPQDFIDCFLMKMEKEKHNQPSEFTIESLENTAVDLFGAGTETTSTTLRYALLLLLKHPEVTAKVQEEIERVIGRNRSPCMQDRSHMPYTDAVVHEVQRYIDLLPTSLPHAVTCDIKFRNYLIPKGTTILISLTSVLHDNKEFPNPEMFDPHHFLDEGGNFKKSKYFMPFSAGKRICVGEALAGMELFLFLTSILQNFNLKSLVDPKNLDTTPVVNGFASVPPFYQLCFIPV
Outline: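 P450-Glo CYP2C9 system: proluciferin substrate with enzyme in mix containing 0.4% BSA, 10 min at room temperature, then NADPH regeneration solution added and incubated 1 h at 37C. Detection reagent stopped reaction; luminescence read after 20 min as RLU.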

[3] = Primary qHTS for inhibitors of nuclear receptor binding SET domain protein 2 (NSD2) in an isogenic RCH-ACV NSD2 p.E1099K mutant (9B) (AID 1645876); further: nearly all actives have a fitted effect of over 70% in size; further: potency means the concentration at half of the fitted maximal effect
[4] = Primary qHTS for inhibitors of nuclear receptor binding SET domain protein 2 (NSD2) in an RCH-ACV wild type WT cells (2C) (AID 1645877); further: nearly all actives have a fitted effect of over 70% in size; further: potency means the concentration at half of the fitted maximal effect
[5] = molecular target: N-terminal Xaa-Pro-Lys N-methyltransferase 1 (Homo sapiens) (UniProt Q9BV86); assay: Confirmatory qHTS for Inhibitors of N-terminal methyltransferase 1 (NTMT1): MTaseGlo Assay (AID 1645874);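 further: luminescence from SAH made as NTMT1 methylates SPKRIA peptide using SAM; series mostly up to about 100 µM; nearly all actives have a fitted effect of over 65% in size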
Chain of N-terminal Xaa-Pro-Lys N-methyltransferase 1 (Homo sapiens) (Q9BV86 whole entry, looked up): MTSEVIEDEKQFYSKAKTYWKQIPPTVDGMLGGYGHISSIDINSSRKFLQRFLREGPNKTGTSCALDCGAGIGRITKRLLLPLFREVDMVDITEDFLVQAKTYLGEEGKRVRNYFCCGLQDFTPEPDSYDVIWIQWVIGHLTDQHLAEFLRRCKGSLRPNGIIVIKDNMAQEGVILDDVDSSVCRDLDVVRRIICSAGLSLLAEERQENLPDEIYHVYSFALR
Outline: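 Room-temperature NTMT1 reaction, 30 min, with 100 uM SAM and 1 uM SPKRIA substrate; enzyme 125 nM. Read-out: MTase-Glo luminescence, normalized to no-enzyme and DMSO controls.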

Compound: OCCOCCOCCO
- Potency [1]: inactive
- Potency [2]: inactive

Compound: CC(C)[C@@H]1CC[C@@H](C)C[C@H]1OC(=O)c1ccccc1O
- Potency [1]: inactive
- Potency [2]: inactive

Compound: S=C=Nc1ccc(N=C=S)cc1
- Potency [1]: inactive
- Potency [2]: inactive

Compound: COc1ccc([C@@H]2CC(=O)c3c(O)cc(O[C@@H]4O[C@H](CO[C@@H]5O[C@@H](C)[C@H](O)[C@@H](O)[C@H]5O)[C@@H](O)[C@H](O)[C@H]4O)cc3O2)cc1O
- Potency [3]: inactive
- Potency [4]: inactive

Compound: CN[C@@H]1[C@@H](O)[C@@H](O[C@@H]2[C@@H](O)[C@H](O[C@H]3O[C@H](CN)[C@@H](O)[C@H](O)[C@H]3O)[C@@H](N)C[C@H]2NC(=O)C(O)CN)OC[C@]1(C)O (some centres not stated)
- Potency [3]: inactive

Compound: Cc1c(C)c2c(c(C)c1OC(=O)CCC(=O)O)CC[C@@](C)(CCC[C@H](C)CCC[C@H](C)CCCC(C)C)O2
- Potency [2]: 21.3 µM (active)

Compound: COc1cc(C)c(/C=C/C(C)=C/C=C/C(C)=C/C(=O)O)c(C)c1C
- outcome [5]: inactive
- Potency [4]: 18.6 µM (active)

Compound: O=C(O)Cc1cc(I)c(Oc2ccc(O)c(I)c2)c(I)c1
- Potency [3]: 20.5 µM (active)

Compound: CC(=O)Nc1ccc(NC(=S)NC(=O)c2ccc(C(C)(C)C)cc2)cc1
- Potency [3]: 1.83 µM (active)
- Potency [4]: 3.25 µM (active)

Compound: CO[C@H]1C[C@@H]2CC[C@@H](C)[C@@](O)(O2)C(=O)C(=O)N2CCCC[C@H]2C(=O)O[C@H]([C@H](C)C[C@@H]2CC[C@@H](OC(=O)C(C)(CO)CO)[C@H](OC)C2)CC(=O)[C@H](C)/C=C(\C)[C@@H](O)[C@@H](OC)C(=O)[C@H](C)C[C@H](C)/C=C/C=C/C=C/1C
- Potency [3]: 0.204 µM (active)
- Potency [4]: 0.574 µM (active)

Reference: PubChem BioAssay (NCATS)
